TLR4-MyD88 BLA = inhibitors of TLR4-MyD88 association in cells, primary screen, cell-based, HeLa CL3-4, BLA complementation, FRET ratio. Toll-like receptor 4 (Homo sapiens) + Myeloid differentiation primary response protein …. HeLa CL3-4 TLR4/MyD88 BLA complementation. inhibition, % at 8.4 µM. 200,000 compounds, 0.18% hits; in the data active = inhibition above about 25%;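 also: 0% = vehicle and 100% = reference inhibitor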
TLR9-MyD88 inh = inhibitors of TLR9-MyD88 association in cells, primary screen, cell-based, CHO, BLA complementation, fluorescence | Toll-like receptor 9 (Homo sapiens) + Myeloid differentiation primary response protein … | CCF4 FRET ratio | inhibition, % at 4.98 µM | 340,000 compounds, 0.21% hits;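 active = inhibition above the mean over all tested compounds plus 3 SD, cut at about 21% in these data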;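 also: 0% = DMSO only wells and 100% = clavulanate BLA inhibitor control wells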
NOD2-RIPK2 inh = NOD2-RIPK2 binding disruptors in cells, primary screen, fluorescence, CHO cells, BLA complementation | CCF4 ratio | AID 624267, 2012 | inhibition, % at 4.98 µM | 360,000 compounds, 0.38% hits; in the data active = inhibition above about 21%;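 also: 0% = vehicle only and 100% = reference blocker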
GRK2 inh = compounds blocking aptamer binding on GRK2 – biochemical, human GRK2, bead flow cytometry, HTS, primary screen. inhibition of aptamer binding, % at 10 µM. Beta-adrenergic receptor kinase 1 (Homo sapiens), P25098. AID 488847, 2010. FAM-aptamer displacement from GRK2. 330,000 compounds, 0.59% hits;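 active = inhibition of aptamer binding above 40%, roughly 3 SD of noise, on plates passing a quality check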;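 also: median bead fluorescence of bound FAM aptamer so fluorescent compounds give negative values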
TMEM16A inh = TMEM16A chloride channel inhibitors, primary screen, cell-based, HTS; AID 588511, 2011; normalized B-score (activity score, 25-100; higher = stronger inhibition) at 10 µM; 310,000 compounds, 1.2% hits; HEK293 TMEM16A/YFP iodide influx fluorescence, ionomycin;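 active = ratio plate-corrected score three or more library SD toward inhibition, starting fluorescence score within five deviations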;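 also: score derived from kinetic fluorescence span divided by baseline fluorescence per well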
ANO1 activ = TMEM16A chloride channel activators or potentiators, primary screen, cell-based, HTS; HEK293 TMEM16A/YFP-H148Q/I152L, iodide quench fluorescence; active compounds read low; B-score at 10 µM; 340,000 compounds, 0.3% hits;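 active = fluorescence-ratio B-score plate-corrected deviation score at least 3 library SD below zero, with starting fluorescence score within 5 deviations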;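 also: channel opened by trigger with iodide after compound preincubation; score built on the fluorescence ratio of max minus min over baseline; more negative score means more quench and so TMEM16A activation or potentiation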
TMEM16A reconf = TMEM16A chloride channel inhibitors, confirmation, cell-based, re-confirmation. shares compounds with TMEM16A inh. HEK293 TMEM16A/YFP-H148Q, iodide quench fluorescence; ionomycin added to raise cell calcium. inhibition, % at 10 µM. 2,300 compounds, 39% hits. AID 652189, 2013;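 active = mean duplicate percent inhibition, scaled so buffer wells are 0 and the reference blocker 100, over three buffer SD above buffer mean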
HEK293 Ca mobil = calcium mobilization in TMEM16A/YFP HEK293 cells, confirmation, counter-screen for TMEM16A inhibitor project; 2,300 compounds, 2% hits; calcium response (% of ionomycin), % at 10 µM; AID 652231, 2013; shares compounds with TMEM16A inh; Fluo4 calcium mobilization;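 active = duplicate-averaged calcium signal over 20% of the ionomycin maximum, relative to buffer baseline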;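 also: each well's signal is peak minus trough fluorescence divided by its pre-addition baseline; 0% = buffer wells and 100% = ionomycin wells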
YFP-HEK293 quench = iodide YFP quench changes in parental YFP-HEK293, counter-screen for TMEM16A inhibitor project, cell-based; shares compounds with TMEM16A inh; ionomycin; YFP ratio F(max-min)/F0 at 10 µM; 2,300 tested, under 10 active; AID 652233, 2013;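 active = yellow fluorescent protein signal ratio exceeding the buffer control mean by over 5 SD of those controls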;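 also: ratio is mean of duplicate wells from kinetic YFP trace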
ClC-1 rat inh = ClC-1 chloride channel inhibition, selectivity assay for TMEM16A inhibitor project, cell-based, voltage-dependent ClC-1; shares compounds with TMEM16A inh; CHO ClC-1-YFP, iodide influx fluorescence quench; iodide control reads 0, buffer control 100; ratio percent, % at 10 µM; 2,300 tested, under 10 active;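 active = duplicate-mean ratio percent above the mean of iodide-only control wells, which defines zero, plus 5 of their SD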;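 also: higher percent means stronger block of ClC-1 iodide influx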
Target sequence (P35524 whole entry, looked up): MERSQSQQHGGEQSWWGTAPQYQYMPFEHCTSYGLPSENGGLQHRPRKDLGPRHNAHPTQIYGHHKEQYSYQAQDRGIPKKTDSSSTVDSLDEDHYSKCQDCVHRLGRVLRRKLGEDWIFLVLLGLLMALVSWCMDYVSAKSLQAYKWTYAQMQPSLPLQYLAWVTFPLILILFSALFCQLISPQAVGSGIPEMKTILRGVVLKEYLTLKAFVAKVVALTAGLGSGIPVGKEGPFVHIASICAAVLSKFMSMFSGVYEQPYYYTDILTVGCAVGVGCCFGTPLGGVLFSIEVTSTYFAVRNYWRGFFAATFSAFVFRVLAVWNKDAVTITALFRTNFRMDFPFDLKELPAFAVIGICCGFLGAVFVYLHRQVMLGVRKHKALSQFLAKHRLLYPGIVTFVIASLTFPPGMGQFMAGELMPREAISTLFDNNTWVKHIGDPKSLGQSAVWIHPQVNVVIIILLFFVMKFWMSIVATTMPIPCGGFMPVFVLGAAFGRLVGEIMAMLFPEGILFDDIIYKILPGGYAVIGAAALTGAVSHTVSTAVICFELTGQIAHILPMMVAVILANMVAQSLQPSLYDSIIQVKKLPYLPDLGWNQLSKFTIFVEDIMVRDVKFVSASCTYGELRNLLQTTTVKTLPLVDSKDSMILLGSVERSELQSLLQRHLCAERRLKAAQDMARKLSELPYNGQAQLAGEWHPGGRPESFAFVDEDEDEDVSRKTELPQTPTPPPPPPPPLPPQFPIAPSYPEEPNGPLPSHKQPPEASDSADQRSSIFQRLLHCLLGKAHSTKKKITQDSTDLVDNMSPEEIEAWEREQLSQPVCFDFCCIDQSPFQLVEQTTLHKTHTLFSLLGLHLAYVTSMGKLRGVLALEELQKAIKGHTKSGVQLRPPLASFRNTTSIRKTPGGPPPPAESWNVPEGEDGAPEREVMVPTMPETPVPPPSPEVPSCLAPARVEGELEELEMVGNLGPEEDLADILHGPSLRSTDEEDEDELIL
Numbers without * were called inactive; i = inactive; . = not tested or not shown. Shown are actives, neighbours in structure and some others; about 2.2% of the full set was active somewhere.

SMILES | TLR4-MyD88 BLA | TLR9-MyD88 inh | NOD2-RIPK2 inh | GRK2 inh | TMEM16A inh | ANO1 activ | TMEM16A reconf | HEK293 Ca mobil | YFP-HEK293 quench | ClC-1 rat inh
COc1ccc(C(C#N)=C2C=CC(=NO)C=C2)cc1 | . | 11 | 9 | 0 | i | i | . | . | . | .
CCOC(=O)c1c(C)[nH]c(C(=O)N/N=C/c2cc([N+](=O)[O-])ccc2O)c1C | . | -1 | -4 | 0 | 25* | i | 20%* | i | -1.1 | -8
COc1ccc([C@H]2CC(=O)C=C(c3ccc4ccccc4c3)C2)cc1OC | . | 10 | -11 | 0 | . | i | . | . | . | .
O=C(NNC(=S)Nc1ccccc1)c1cc(Br)ccc1Cl | . | -4 | -4 | 46* | 25* | i | 18%* | i | -1 | -8
O=C(CN1CCc2cc3c(cc2C1)OCCCO3)Nc1c(F)cccc1F | . | -7 | -3 | 4 | i | i | . | . | . | .
CC(C)(C)c1cc(CNC(=O)C2CCC(=O)N(Cc3ccccc3F)C2)[nH]n1 (centres undefined) | . | -7 | -8 | . | . | . | . | . | . | .
COc1ccc(NS(=O)(=O)c2ccc3oc(SC4CCOC4=O)nc3c2)cc1 (centres undefined) | 6 | -3 | 5 | 5 | 25* | i | 37%* | i | -1.1 | -10
CC(NC(=O)CCn1ccc2cc(S(=O)(=O)N3CCCC3)ccc21)c1ccccc1 (centres undefined) | . | -3 | 4 | 2 | i | i | . | . | . | .
Cc1cc(OCC(=O)Nc2ccncc2)ccc1Cl | . | 4 | 5 | 1 | 25* | i | 27%* | i | -0.94 | -15
CCOC(=O)CC1(C)Oc2cc(Cl)ccc2N1S(=O)(=O)c1ccc(C)cc1 (centres undefined) | . | . | -4 | . | . | . | . | . | . | .
COc1ccc(N=c2oc3c(OC)cccc3cc2C(=O)NCc2ccco2)cc1OC | 10 | -3 | -3 | 2 | i | i | i | i | -1.1 | 2
CCN(CC)CCCOc1ccc(Cl)c(Cl)c1 | -9 | 3 | 2 | 0 | 100* | i | i | i | -1.1 | -4
CN1CCN(C2CCCCCC2)CC1 | -10 | 1 | 1 | 0 | 25* | i | i | i | -0.8 | -10
O=C(c1ccc(N2CCN(C(=O)c3ccccc3Br)CC2)cc1)c1cccc(F)c1 | . | 0 | 7 | 0 | 100* | i | 17%* | i | -1 | -10
CCSc1nnc(-c2cc(Br)ccc2N=Cc2c(C)[nH]n(-c3ccccc3)c2=O)c(=O)[nH]1 | 2 | -9 | 4 | 5 | 100* | i | 21%* | 20%* | -0.97 | -22
Oc1c(Br)cc(Br)cc1C=Nc1cccc2ncccc12 | . | 3 | 6 | 2 | i | i | 18%* | i | -1 | -6
COCCCNC(=O)c1csc([C@@H]2O[C@H](CO)[C@H](O)[C@H](O)[C@H]2O)n1 | . | . | 6 | . | . | . | . | . | . | .
COc1ccc(Cl)cc1N(C)C(=O)CCc1nc(-c2ccc(C)cc2)no1 | 2 | -11 | -3 | 4 | i | i | . | . | . | .
O=C(CSc1nnc(CNC(=O)c2c(F)cccc2Cl)o1)Nc1ccccc1 | 6 | -11 | -3 | 3 | i | i | . | . | . | .
O=C(Cn1ncc(Cl)c(Cl)c1=O)c1ccc2c(c1)OCCO2 | . | 2 | 14 | 0 | . | i | . | . | . | .
N#CC1=C(N)OC2=C(CCc3ccccc32)C1c1ccccc1Cl (centres undefined) | 8 | -8 | -1 | 0 | i | i | 38%* | i | -1 | 0
O=C(COc1ccc(C(=O)c2ccccc2)cc1)NC1CCCCCC1 | -7 | -2 | 2 | 3 | i | i | . | . | . | .
Cc1ccc(NC(=O)c2cc(-c3ccccc3)nn2-c2ccccc2)cc1 | -4 | -16 | -3 | 3 | i | i | . | . | . | .
O=C(c1ccc(=O)[nH]n1)N1CCN(S(=O)(=O)c2ccc(C(F)(F)F)cc2)CC1 | . | -10 | 12 | 0 | . | i | . | . | . | .
O=C(O)c1ccccc1N/N=C/c1cc(Br)cc(Br)c1O | . | 2 | -6 | 3 | 25* | i | 78%* | i | -1 | -21
SMILES | TLR4-MyD88 BLA | TLR9-MyD88 inh | NOD2-RIPK2 inh | GRK2 inh | TMEM16A inh | ANO1 activ | TMEM16A reconf | HEK293 Ca mobil | YFP-HEK293 quench | ClC-1 rat inh
Cc1ccc2nc(SCC(=O)N3CCC(Cc4ccccc4)CC3)nc(=O)n2c1 | . | 1 | 2 | 2 | 100* | i | 16%* | i | -1.1 | -1
O=[N+]([O-])c1ccc(NN=Cc2ccccc2O)nc1 | . | 15 | 19 | . | . | i | . | . | . | .
CCN(Cc1ccncc1)C(=O)c1cc(COc2ccc(OC)cc2Cl)on1 | . | -2 | -8 | 3 | i | i | . | . | . | .
CCC(Sc1nc(C)cc(=O)[nH]1)C(=O)Nc1nc(-c2ccccc2)cs1 (centres undefined) | 11 | -4 | -6 | 0 | 25* | i | 43%* | i | -1.1 | -10
Cc1noc(C)c1CSc1nc2ccccc2nc1NS(=O)(=O)c1ccc(Cl)cc1 | -5 | -8 | -3 | 1 | 100* | i | 29%* | i | -0.72 | -8
O=C(NCc1ccccc1)C(C1CC1)n1c(CSCCOc2ccccc2)nc2ccccc21 (centres undefined) | . | . | 6 | . | . | . | . | . | . | .
O=C1NC(=O)C2(CCc3ccccc32)N1 (centres undefined) | -3 | -5 | 6 | 0 | i | i | . | . | . | .
Cc1cc(Cl)ccc1OCC(=O)Nc1ccccc1N1CCOCC1 | -5 | -3 | 6 | 1 | 100* | i | 22%* | i | -0.99 | -15
COc1ccc(CCNS(=O)(=O)c2ccc3c(c2)OCCO3)cc1OC | -5 | -10 | -1 | 0 | i | i | . | . | . | .
Cc1sc(NC(=O)CSc2nnc3scc(-c4ccccc4)n23)c(C#N)c1C | 0 | 6 | -5 | 7 | 25* | i | i | i | -1.1 | -8
CCOC(=O)c1cnc2ccc(OC)cc2c1Nc1ccc2c(c1)OCCO2 | -2 | -8 | 3 | 1 | 100* | i | i | i | -1.1 | -14

High-throughput results from PubChem.
